From PubChem BioAssay AID1159580 (chemical genetic matrix, 2015)
About 2,000 (36%) of roughly 5,500 compounds were called active. About 18% were inconclusive and are not listed. Cut-off read from the data, not from the text of the source: active = normalized growth mostly below about 0.91 (no sharp cut-off); inconclusive = no clear call, values can overlap the other calls; inactive = mostly above about 0.92. The list shows a part of the results.

Assay: chemical genetic growth profiling, strain panel (AID 1159580);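 note: tested at 20 µM; growth read once vehicle control cultures reached saturation at 30 °C; 1 = growth at the plate median or of vehicle wells; lower values mean less growth of the strain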
Details: growth OD

Measured: normalized growth

CC(=O)Oc1cccc(O)c1
inactive: S. cerevisiae deletion strains, locus YJR075W, strain HOC1, stronger effect = lower value 1 | S. cerevisiae deletion strains, locus YKL009W, strain mrt4, stronger effect = lower value 1.01 | S. cerevisiae deletion strains, locus YKL068W, stronger effect = lower value 1 | S. cerevisiae deletion strains, locus YKL085W, strain MDH1 (second series), stronger effect = lower value 1 | S. cerevisiae deletion strains, locus YKL085W, strain MDH1, stronger effect = lower value 1 | S. cerevisiae deletion strains, locus YKL160W, strain elf1, stronger effect = lower value 1.01 | S. cerevisiae deletion strains, locus YKL190W, strain CNB1, stronger effect = lower value 1 | S. cerevisiae deletion strains, locus YKR001C, strain vps1, stronger effect = lower value 1.02 | S. cerevisiae deletion strains, locus YKR026C, strain gcn3, stronger effect = lower value 1.01 | S. cerevisiae deletion strains, locus YKR091W, strain srl3, stronger effect = lower value 1.01 | S. cerevisiae deletion strains, locus YLL001W, strain dnm1, stronger effect = lower value 1.02 | S. cerevisiae deletion strains, locus YLL026W, stronger effect = lower value 1.01 | S. cerevisiae deletion strains, locus YLL041C, strain sdh2, stronger effect = lower value 1.01 | S. cerevisiae deletion strains, locus YLR027C, strain aat2, stronger effect = lower value 1.03 | S. cerevisiae deletion strains, locus YLR039C, strain RIC1, stronger effect = lower value 1.04 | S. cerevisiae deletion strains, locus YLR058C, strain SHM2, stronger effect = lower value 1.01 | S. cerevisiae deletion strains, locus YLR102C, strain apc9, stronger effect = lower value 1.01 | S. cerevisiae deletion strains, locus YLR113W, strain HOG1, stronger effect = lower value 0.982 | S. cerevisiae deletion strains, locus YLR221C, strain rsa3, stronger effect = lower value 1.03 | S. cerevisiae deletion strains, locus YLR258W, strain gsy2, stronger effect = lower value 1.02 | S. cerevisiae deletion strains, locus YLR262C, strain YPT6 (second series), stronger effect = lower value 1.04 | S. cerevisiae deletion strains, locus YLR262C, strain YPT6, stronger effect = lower value 1.05 | S. cerevisiae deletion strains, locus YLR268W, strain sec22, stronger effect = lower value 1.02 | S. cerevisiae deletion strains, locus YLR320W, strain mms22, stronger effect = lower value 1.04 | S. cerevisiae deletion strains, locus YLR330W, strain CHS5, stronger effect = lower value 1.01 | S. cerevisiae deletion strains, locus YLR342W, strain FKS1 (second series), stronger effect = lower value 1.01 | S. cerevisiae deletion strains, locus YLR342W, strain FKS1, stronger effect = lower value 1.03 | S. cerevisiae deletion strains, locus YLR357W, strain rsc2, stronger effect = lower value 1.02 | S. cerevisiae deletion strains, locus YLR370C, strain arc18, stronger effect = lower value 1.01 | S. cerevisiae deletion strains, locus YLR371W, strain rom2, stronger effect = lower value 1 | S. cerevisiae deletion strains, locus YLR384C, strain iki3, stronger effect = lower value 1.01 | S. cerevisiae deletion strains, locus YLR418C, strain cdc73, stronger effect = lower value 1.05 | S. cerevisiae deletion strains, locus YML016C, strain PPZ1, stronger effect = lower value 1.01 | S. cerevisiae deletion strains, locus YML032C, strain rad52, stronger effect = lower value 1.02 | S. cerevisiae deletion strains, locus YML120C, strain ndi1, stronger effect = lower value 1.01 | S. cerevisiae deletion strains, locus YML124C, strain tub3, stronger effect = lower value 1.01 | S. cerevisiae deletion strains, locus YMR058W, strain fet3, stronger effect = lower value 1.03 | S. cerevisiae deletion strains, locus YMR078C, strain ctf18, stronger effect = lower value 1.02 | S. cerevisiae deletion strains, locus YMR125W, strain sto1, stronger effect = lower value 1.03 | S. cerevisiae deletion strains, locus YMR129W, stronger effect = lower value 1.01 | S. cerevisiae deletion strains, locus YMR205C, strain PFK2, stronger effect = lower value 1.03 | S. cerevisiae deletion strains, locus YMR223W, strain ubp8, stronger effect = lower value 1.02 | S. cerevisiae deletion strains, locus YMR231W, strain pep5, stronger effect = lower value 1.01 | S. cerevisiae deletion strains, locus YMR263W, strain SAP30, stronger effect = lower value 1 | S. cerevisiae deletion strains, locus YMR307W, strain GAS1, stronger effect = lower value 0.985 | S. cerevisiae deletion strains, locus YNL067W, strain RPL9B, stronger effect = lower value 0.996 | S. cerevisiae deletion strains, locus YNL071W, strain lat1, stronger effect = lower value 1.02 | S. cerevisiae deletion strains, locus YNL128W, strain TEP1, stronger effect = lower value 1.01 | S. cerevisiae deletion strains, locus YNL183C, strain NPR1, stronger effect = lower value 0.938 | S. cerevisiae deletion strains, locus YNL209W, strain ssb2, stronger effect = lower value 1.04 | S. cerevisiae deletion strains, locus YNL233W, strain BNI4, stronger effect = lower value 0.993 | S. cerevisiae deletion strains, locus YNL248C, strain rpa49, stronger effect = lower value 1.03 | S. cerevisiae deletion strains, locus YNL250W, strain rad50, stronger effect = lower value 1.06 | S. cerevisiae deletion strains, locus YNL271C, strain bni1, stronger effect = lower value 1.01 | S. cerevisiae deletion strains, locus YNL298W, strain CLA4, stronger effect = lower value 1.03 | S. cerevisiae deletion strains, locus YNL307C, strain MCK1, stronger effect = lower value 1.02 | S. cerevisiae deletion strains, locus YNL322C, strain KRE1 (second series), stronger effect = lower value 1.01 | S. cerevisiae deletion strains, locus YNR049C, strain mso1, stronger effect = lower value 1 | S. cerevisiae deletion strains, locus YNR052C, strain pop2, stronger effect = lower value 1.01 | S. cerevisiae deletion strains, locus YOL006C, strain TOP1, stronger effect = lower value 0.999 | S. cerevisiae deletion strains, locus YOL012C, strain htz1 0.912 | S. cerevisiae deletion strains, locus YOL147C, strain pex11, stronger effect = lower value 1.01 | S. cerevisiae deletion strains, locus YOR001W, strain rrp6, stronger effect = lower value 1.05 | S. cerevisiae deletion strains, locus YOR061W, strain CKA2, stronger effect = lower value 1.01 | S. cerevisiae deletion strains, locus YOR069W, strain VPS5, stronger effect = lower value 1 | S. cerevisiae deletion strains, locus YOR070C, strain gyp1, stronger effect = lower value 1.02 | S. cerevisiae deletion strains, locus YOR080W, strain dia2, stronger effect = lower value 1.01 | S. cerevisiae deletion strains, locus YOR083W, strain WHI5, stronger effect = lower value 1.01 | S. cerevisiae deletion strains, locus YOR106W, strain vam3, stronger effect = lower value 1.02 | S. cerevisiae deletion strains, locus YOR136W, strain idh2, stronger effect = lower value 1.02 | S. cerevisiae deletion strains, locus YOR144C, strain elg1, stronger effect = lower value 1.01 | S. cerevisiae deletion strains, locus YOR184W, strain ser1, stronger effect = lower value 1.03 | S. cerevisiae deletion strains, locus YOR231W, strain MKK1, stronger effect = lower value 0.977 | S. cerevisiae deletion strains, locus YOR265W, strain rbl2, stronger effect = lower value 1 | S. cerevisiae deletion strains, locus YOR270C, strain vph1, stronger effect = lower value 1.07 | S. cerevisiae deletion strains, locus YOR290C, strain snf2, stronger effect = lower value 1.01 | S. cerevisiae deletion strains, locus YOR316C, strain cot1, stronger effect = lower value 1.01 | S. cerevisiae deletion strains, locus YPL051W, strain arl3, stronger effect = lower value 1.04 | S. cerevisiae deletion strains, locus YPL078C, strain atp4, stronger effect = lower value 1.03 | S. cerevisiae deletion strains, locus YPL106C, strain sse1, stronger effect = lower value 1.01 | S. cerevisiae deletion strains, locus YPL240C, strain hsp82, stronger effect = lower value 1.03 | S. cerevisiae deletion strains, locus YPL241C, strain CIN2, stronger effect = lower value 1.01 | S. cerevisiae deletion strains, locus YPL256C, strain CLN2, stronger effect = lower value 0.951 | S. cerevisiae deletion strains, locus YPR119W, strain clb2, stronger effect = lower value 1.01 | S. cerevisiae deletion strains, locus YPR141C, strain kar3, stronger effect = lower value 1.01 | S. cerevisiae deletion strains, locus YPR163C, strain tif3, stronger effect = lower value 1.02 | S. cerevisiae deletion strains, locus YPR167C, strain met16, stronger effect = lower value 1.01 | S. cerevisiae deletion strains, strain wtn01, stronger effect = lower value 1.03 | S. cerevisiae strains, strain wild type, stronger effect = lower value 1.01
